# Some of the results follow. Unmarked numbers belong to inactive results.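 How the source made its calls: active means compounds giving 40% or more inhibition at 20 µM in any one of the three replicates; inactive means the rest.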
# Target: Uracil-DNA glycosylase (Escherichia coli (strain K12)) (UniProt P12295)
# Assay: E. coli UDG inhibitors, confirmation, counter-screen for APOBEC3G inhibitor project, biochemical, single concentration, fluorescence, FAM/TAMRA oligo (AID 504715);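 further: plate controls were DMSO wells with UDG and oligo for no effect and DMSO wells lacking both for full effect; inhibitors lower the FAM signal released by uracil excision and alkaline cleavage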
# Conditions: UDG counterscreen, at 20 µM, active compounds read high
# Uracil-DNA glycosylase (Escherichia coli (strain K12)), sequence (P12295 whole entry, looked up): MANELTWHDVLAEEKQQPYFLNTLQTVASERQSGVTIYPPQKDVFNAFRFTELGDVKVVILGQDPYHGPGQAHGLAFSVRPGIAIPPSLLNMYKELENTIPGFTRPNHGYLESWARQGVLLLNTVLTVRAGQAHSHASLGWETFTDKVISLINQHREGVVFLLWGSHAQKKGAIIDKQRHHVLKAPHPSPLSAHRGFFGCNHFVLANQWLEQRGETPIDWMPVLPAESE
row,SMILES,inhibition [%]
1,COc1ccccc1-n1c(-c2cc(-c3ccco3)[nH]n2)n[nH]c1=S,-3.83
2,S=c1[nH]nc(-c2ccc(Cl)cc2)n1CC1CCCO1 (stereo unspecified),2.84
3,COc1ccc(N2C(=O)CC(Sc3n[nH]c(-c4ccc(C)cc4)n3)C2=O)cc1 (stereo unspecified),-1.53
4,CC(C)(C)c1nnc(NC(=O)C2c3ccccc3Oc3ccccc32)s1,-3.35
5,S=c1[nH]nc(Nc2ccccc2)s1,6.03
6,S=c1[nH]nc2c3c4c(sc3ncn12)CCCC4,-7.25
7,S=c1[nH]nc(NCCc2ccccc2)s1,-0.78
8,CCOC(=O)c1sc(=S)n2c1[nH]c(=O)c1ccc(C(=O)OC)cc12,1.35
9,CCc1c(C)[nH]c(=S)c(C#N)c1C,-0.5
10,Cc1ccc(C(=O)c2c(NC(=O)c3ccccc3)sc(C)c2C)cc1,2.57
11,O=c1[nH]c2ccccc2n2c(-c3ccccc3)nnc12,-5.75
12,COc1ccc(OCc2n[nH]c(=S)n2N)cc1,-3.03
13,O=C1CC(Sc2ncn[nH]2)C(=O)N1c1ccccc1 (stereo unspecified),-0.97
14,COCc1c(N)c(C)nc(Cl)c1C#N,-3.83
15,O=C1C=CC(=O)N1c1ccc(N2CCCCC2)cc1,-1.51
16,Cc1cc(C)c2c(-c3ccc(F)cc3)c(C#N)c(=O)n(C)c2n1,-3.68
17,Cc1cc(-c2n[nH]c(=S)n2-c2ccc(C)c(C)c2)no1,-3.59
18,Fc1ccc(Nc2nnns2)cc1,3.44
19,Cc1nc([N+](=O)[O-])nn1C12CC3CC(CC(Br)(C3)C1)C2,2.58
20,S=c1[nH]nc(-c2ccco2)n1/N=C/c1ccccc1,-2.84
21,S=c1[nH]ccn1-c1ccc(Cl)cc1,2.81

# — PubChem BioAssay AID504715 (Sanford-Burnham Center for Chemical Genomics, 2011)
